A3G deaminase = blocks human APOBEC3G single-stranded DNA deamination; recombinant A3G, ssDNA deamination FAM/TAMRA fluorescence; Q9HC16; actives 0.28% (n = 330,000); inhibition, % at 20 µM;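 active = inhibition of at least 40% at 20 µM, with no more than 30% in the related APOBEC3A deaminase screen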;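 also: plate controls were DMSO wells with A3G for no effect and wells lacking A3G enzyme for full effect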
Target sequence (Q9HC16 whole entry, looked up): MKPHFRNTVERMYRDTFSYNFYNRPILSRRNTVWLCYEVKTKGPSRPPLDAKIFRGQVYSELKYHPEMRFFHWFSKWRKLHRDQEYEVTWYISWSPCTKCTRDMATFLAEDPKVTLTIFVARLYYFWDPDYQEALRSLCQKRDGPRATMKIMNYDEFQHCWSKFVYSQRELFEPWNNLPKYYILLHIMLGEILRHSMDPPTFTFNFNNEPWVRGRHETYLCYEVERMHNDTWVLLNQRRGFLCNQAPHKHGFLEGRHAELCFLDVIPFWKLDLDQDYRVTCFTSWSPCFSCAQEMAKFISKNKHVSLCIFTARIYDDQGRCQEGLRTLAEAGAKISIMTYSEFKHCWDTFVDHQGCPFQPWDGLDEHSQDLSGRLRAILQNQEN
PHOSPHO1 inh = inhibitors of human PHOSPHO1 phosphatase; Q8TCT1; AID 1565; inhibition, % at 13.3 µM; actives 1.1% (n = 290,000); recombinant PHOSPHO1, absorbance phosphatase assay; in the data active = inhibition above about 60%
rCAG binder = molecules binding r(CAG) RNA repeats; r(CAG) RNA repeat, TO-PRO-1 dye displacement fluorescence; inhibition, % at 3 µM; actives 1.3% (n = 370,000); AID 651821;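 active = inhibition above the plate cutoff, the mean of all test compounds on that plate plus 3 SD, cut at about 35% in these data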;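 also: 0% = DMSO alone and 100% = 100 µM mitoxantrone as full dye displacement; higher means more dye released from RNA so lower well fluorescence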
aDG glyco act = alpha-DG glycosylation activation. activation, % at 10 µM. Pro5-aDG cells, alpha-DG glycosylation AlphaScreen (IIH6); 0% Pro5, 100% B10-LARGE cell signal. actives 0.22% (n = 360,000);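 active = activation of at least 8% versus controls, or a plate z-score of at least 8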;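 also: Pro5 are CHO cells carrying HIG-tagged alpha-DG that lacks glycosylation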
ALR inh = inhibitors of human sulfhydryl oxidase ALR; P55789; purified ALR, DTT oxidation, H2O2 HRP-luminol luminescence; inhibition, % (concentration not given with the values); actives 3.8% (n = 290,000); AID 485317;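 active = mean replicate inhibition above about 79%, with every replicate also reaching it, limit read from the data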
Target sequence (P55789 whole entry, looked up): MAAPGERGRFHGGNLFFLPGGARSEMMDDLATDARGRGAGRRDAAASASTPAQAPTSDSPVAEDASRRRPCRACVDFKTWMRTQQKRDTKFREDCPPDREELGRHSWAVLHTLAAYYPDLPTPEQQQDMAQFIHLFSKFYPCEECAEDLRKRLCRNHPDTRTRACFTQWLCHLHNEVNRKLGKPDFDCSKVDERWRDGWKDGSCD
APOBEC3A inh = blocks human APOBEC3A ssDNA deamination | P31941 | recombinant A3A, FAM/TAMRA ssDNA deamination fluorescence | inhibition, % at 20 µM | actives 0.41% (n = 330,000);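 active = at least 40% inhibition at 20 µM here, with at most 30% in a related deaminase screen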;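 also: plate controls were A3A with DMSO for no effect and wells lacking A3A enzyme for full effect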
rCAG bind conf = r(CAG) RNA repeat binding, confirmation | shares compounds with rCAG binder | inhibition, % at 3 µM | actives 70% (n = 4,300) | TO-PRO-1 dye displacement fluorescence;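 active = inhibition above a per-plate cutoff, the mean inhibition of sample wells plus 3 SD, cut at about 35% in these data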;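 also: loss of TO-PRO-1 fluorescence as compound displaces dye from 1x1 AA loop RNA; 0% = DMSO only wells and 100% = 100 µM mitoxantrone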
DNA CAG counter = disrupts DNA CAG TO-PRO-1 complex, flagging rCAG hits; inhibition, % at 3 µM; d(CAG) DNA oligo TO-PRO-1 dye displacement, fluorescence; shares compounds with rCAG binder; actives 94% (n = 4,300);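 active = inhibition above its plate's cutoff, the mean test-well inhibition plus 3 SD, cut at about 4.8% in these data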;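 also: 0% = DNA dye mix with DMSO and 100% = 100 µM mitoxantrone; hits displace the dye from DNA and so lower well fluorescence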
DNA CAG DR = DNA CAG dye complex inhibition, dose response counter-screen. DNA CAG/GTC duplex TO-PRO-1 dye displacement fluorescence. actives 20% (n = 250). IC50, µM. AID 686960. shares compounds with rCAG binder; in the data active = IC50 below about 10 µM
The depositor's hits bear a star; i = inactive; nt = not tested or not shown. Rows were chosen to be rich in hits. Some 5.4% of all compounds tested hit in one or more screens of this group.

SMILES	A3G deaminase	PHOSPHO1 inh	rCAG binder	aDG glyco act	ALR inh	APOBEC3A inh	rCAG bind conf	DNA CAG counter	others
O=C1/C(=C/c2cccnc2)SC(=S)N1CC1CCCO1 (configuration not stated)	-1.5	27.1	-4.3	0.5	-6.1	6.0	nt	nt
CC(=O)Nc1ccc(S(=O)(=O)Nc2cccc(C(=O)Nc3ccccc3C(=O)O)c2)cc1	-1.9	19.2	47.0*	0.4	3.5	0.7	17.9	4.7*
CN(C)S(=O)(=O)c1cccc(-c2nn(-c3ccccc3)cc2/C=C(\C#N)c2nc3ccccc3[nH]2)c1	-1.6	-8.6	9.7	-0.7	0.6	-0.8	nt	nt
Cc1ccc(S(=O)(=O)N2[C@@H](c3ccc(Br)cc3)C(C(=O)O)=CC[C@H]2c2cccs2)cc1	-5.4	nt	74.5*	0.0	nt	-1.5	65.8*	28.8*
O=S1(=O)N[C@H](Cc2ccccc2)COc2cccc(NCCO)c21	nt	nt	2.4	nt	nt	nt	nt	nt
COc1cc([N+](=O)[O-])cc(/C=N/NC(=O)C(O)(c2ccccc2)c2ccccc2)c1O	-7.0	nt	37.8*	-0.2	-27.3	-4.3	33.6	13.2*
Cc1noc(C)c1CSCC(=O)Nc1ccc(S(C)(=O)=O)cc1	-6.4	nt	1.6	1.1	-11.2	-4.7	nt	nt
O=C1N=c2ccccc2=C1c1sc(Nc2cccc(O)c2)nc1O	-4.0	25.3	60.5*	-0.2	-0.5	1.0	25.6	15.0*
O=S(c1cc(Cl)cc(Cl)c1O)c1cc(Cl)cc(Cl)c1O	nt	nt	40.4*	0.1	nt	nt	44.2*	10.8*	DNA CAG DR=9.37*
O=C1N=c2ccccc2=C1c1sc(NS(=O)(=O)c2ccccc2)nc1O	-1.7	-20.9	41.3*	-0.2	-17.5	4.1	24.8	6.0*
CCCCc1c(-c2ccccc2OC)ncn1CCc1ccccc1Cl	nt	nt	-2.9	1.3	nt	nt	nt	nt
Oc1ccc(/C=N/Nc2ccnc3cc(Cl)ccc23)c(O)c1O	18.2	12.0	38.1*	-0.1	1.8	10.1	59.5*	28.5*	DNA CAG DR=i
COc1ccc(S(=O)(=O)Nc2c(C(=O)O)[nH]c3ccc(OC)cc23)c(OC)c1	0.1	45.9	36.5*	-0.3	45.8	-0.9	23.7	10.4*
O=S(=O)(Nc1ccc(S(=O)(=O)N2CCCCC2)cc1)c1ccc(Br)s1	7.6	-10.5	60.4*	-0.2	-7.7	-0.8	60.5*	15.9*
CCOC(=O)[C@]12CCCCC/C=C\1N(CCc1ccc(Cl)cc1)C(=O)[C@H]2CC(=O)NCC12CC3CC(CC(C3)C1)C2	nt	nt	8.2	nt	nt	nt	nt	nt
O=C(NCc1ccccc1Cl)C1CCC(CNS(=O)(=O)c2cccc3cccnc23)CC1 (configuration not stated)	nt	nt	20.3	nt	nt	nt	nt	nt
Cc1ccc(CSCC(=O)N2CCN(c3ccc(F)cc3)CC2)cc1	-8.2	25.3	-7.5	-0.3	0.6	-4.1	nt	nt
N#C/C(=C(/O)CSc1ccccc1C(=O)O)c1nc2ccccc2s1	-1.4	18.6	17.4	0.1	17.2	1.2	nt	nt
Nn1c(SCC(=O)Nc2ccc3c(c2)OCO3)nnc1-c1ccccc1	-3.9	11.3	0.2	0.3	-5.7	-1.0	nt	nt
CC(c1ccccc1)N1C(=O)c2ccc(C(=O)Nc3ccc(Br)cc3C(=O)O)cc2C1=O (configuration not stated)	-11.2	-31.2	52.1*	-0.3	8.5	-1.5	80.5*	77.2*
CC(C)CNC(=O)C1CSCCS(=O)(=O)N1Cc1ccc(F)cc1 (configuration not stated)	nt	nt	-2.2	nt	nt	nt	nt	nt
CC(C)(C)c1nc(SCC(=O)Nc2nc3c(s2)CCCC3)c2ccccc2n1	-3.8	12.2	3.7	-0.1	-36.6	-5.5	nt	nt
CCOC(=O)C1CCCN(CCC(=O)Nc2cc(C)cc(C)c2)C1 (configuration not stated)	-6.9	32.6	-7.3	0.3	-1.8	-1.6	nt	nt
Nc1c(C(=O)Nc2ccccc2F)sc2nc(-c3ccco3)ccc12	43.2	37.9	55.2*	0.0	8.3	50.7	72.9*	35.2*
CCc1cccc2c(/C=N/NC(=O)c3cccc(S(=O)(=O)Nc4ccccc4Cl)c3)c[nH]c12	-0.2	8.8	56.6*	0.1	7.8	1.7	72.1*	31.1*	DNA CAG DR=i
SMILES	A3G deaminase	PHOSPHO1 inh	rCAG binder	aDG glyco act	ALR inh	APOBEC3A inh	rCAG bind conf	DNA CAG counter	others
CCOCC(=O)Nc1nc2ccc(S(C)(=O)=O)cc2s1	-3.5	-17.6	-1.6	0.0	-8.1	-1.7	nt	nt
O=C(CSc1nnc(SCc2ccccc2)s1)NNC(=S)Nc1ccccc1	3.1	7.0	43.4*	0.1	23.7	1.3	51.8*	18.1*	DNA CAG DR=>29.9
c1coc(CSCc2cn3cccnc3n2)c1	-7.4	35.5	1.2	0.1	-4.7	-17.0	nt	nt
O=C1OC(c2cccs2)=N/C1=C\c1ccc(-c2ccccc2Cl)o1	nt	-3.4	40.4*	0.0	nt	nt	37.4*	15.6*
CC(C)(C)NC(=O)C(c1ccc(C#N)cc1)n1c(=O)c(-c2ccco2)nc2ccccc21 (configuration not stated)	nt	nt	36.5*	0.3	nt	nt	24.0	12.7*
COC(=O)[C@@]12CCCCC=C1N(CCc1ccc(Cl)cc1)C(=O)[C@H]2CC(=O)NCc1ccc(C)o1	nt	nt	6.9	nt	nt	nt	nt	nt
O=C(NNS(=O)(=O)c1ccccc1[N+](=O)[O-])c1cc2ccccc2cc1O	-5.2	26.5	35.9*	0.0	19.5	-2.5	17.6	7.6*
COC(=O)CC[C@H](/C=C/C(=O)OC(C)(C)C)Sc1ccc(C(C)(C)C)cc1	nt	nt	0.6	nt	nt	nt	nt	nt
S=C(NCc1ccccc1)NC1CCSc2ccccc21 (configuration not stated)	-9.0	14.7	52.8*	0.3	1.7	-3.4	4.5	2.0
